In the library only some 8.1% were active in any assay of this set; here they are far more common.
Gal4-VP16 FLuc: inhibits Gal4-VP16 luciferase reporter, ROR gamma counter-screen; Potency, µM (top dose mostly 53.6 µM), hits mostly inhibitors; 310,000 tested, 3.5% active; AID 2546; Drosophila S2 Gal4-VP16 UAS-luciferase, luminescence, 20 h;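 also: Gal4-VP16 expression switched on by copper sulfate through the metallothionein promoter; nearly all actives have a fitted effect of over 50% in size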
RORgamma inh: blocks mouse ROR gamma transcriptional activity; Drosophila S2 Gal4-RORgamma UAS-luciferase reporter, 20 h; Potency, µM (doses to about 53.6 µM), actives largely listed as inhibitors; 310,000 tested, 5.4% active; AID 2551; also: nearly all actives have a fitted effect of over 60% in size
Target sequence (P51450 whole entry, looked up, the tested form may be a part): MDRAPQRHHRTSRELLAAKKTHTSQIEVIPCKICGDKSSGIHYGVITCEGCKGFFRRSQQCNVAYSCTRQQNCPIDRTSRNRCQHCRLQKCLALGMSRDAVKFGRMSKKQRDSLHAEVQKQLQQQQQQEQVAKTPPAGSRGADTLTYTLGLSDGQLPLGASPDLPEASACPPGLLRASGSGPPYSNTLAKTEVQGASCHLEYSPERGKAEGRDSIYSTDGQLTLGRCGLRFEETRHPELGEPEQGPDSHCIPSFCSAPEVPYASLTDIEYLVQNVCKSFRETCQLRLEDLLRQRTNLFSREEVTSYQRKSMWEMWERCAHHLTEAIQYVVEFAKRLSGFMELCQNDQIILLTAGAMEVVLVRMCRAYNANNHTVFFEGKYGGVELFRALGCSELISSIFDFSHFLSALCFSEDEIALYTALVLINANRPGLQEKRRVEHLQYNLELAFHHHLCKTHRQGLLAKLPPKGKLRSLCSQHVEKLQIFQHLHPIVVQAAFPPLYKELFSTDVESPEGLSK
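A Gal4/UAS one-hybrid system in insect cells: metallothionein-promoter Gal4–ROR gamma fusion plus Photinus luciferase reporter. Copper sulfate 700 uM final, 20 hr ambient incubation, luminescent detection after 10 min with reagent.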
Sfp inh: Sfp phosphopantetheinyl transferase inhibition; Q9F4F7; Biochemical Sfp PPTase activity, qHTS; Potency, µM, most hits filed as inhibitors; 310,000 tested, 3.5% active; AID 1490;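 also: the enzyme is Sfp with the accession as filed and its product quenches rhodamine fluorescence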
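Fluorescence-quenching assay: 15 nM Sfp-PPTase preincubated 15 min at room temperature with compound, then 5 uM rhodamine-CoA and 12.5 uM BHQ-2-labelled YbbR peptide added. Fluorescence (ex 525/em 598 nm) read at start and after 30 min; difference gives rate.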
PINK1 modulator: changes PINK1 expression; 410,000 tested, 0.2% active; AID 624263; Potency, µM (top dose mostly 76.6 µM), most hits filed as activators; PINK1 immunofluorescence, high-content cytometry, 24 h; active = well fitted activation curve with a large enough effect; inconclusive = small, poorly fitted or top-dose-only effect; cell line not stated here; also: nearly all actives have a fitted effect of over 65% in size
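Compound titrations (5 concentrations, 24 h) on a stable cell line; DMSO and CCCP controls. Endpoint: fixed-cell PINK1 immunofluorescence with mitochondrial, cell and nuclear markers, scanned by microplate cytometer.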
ClpP mod: qHTS Assay for Activators of ClpP. ATP-dependent Clp protease proteolytic subunit (Bacillus subtilis (strain 168)), P80244. purified B. subtilis ClpP, FRET peptide cleavage, 20 min. Potency, µM (series often up to 57.5 µM). 340,000 tested, 1.9% active. AID 651965, 2013; active = well fitted falling curve with a large enough effect; inconclusive = small, poorly fitted or top-dose-only effect; inactive = no such curve, though single readings can be large or run the other way; also: the source files actives as falling curves though it sought activators and does not explain the sign; nearly all actives have a fitted effect of over 65% in size
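Buffer: 100 mM Tris/HCl pH8, 100 mM KCl, 0.05% low protease BSA, 2.5% glycerol, 0.01% Tween-20. ClpP 10 microg/mL final; 20 min RT; delta FRET normalized to ADEP and DMSO controls.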
Epigenetic derep: epigenetic control regulation, reporter derepression; Potency, µM (top dose mostly 53.9 µM), usual class: activators; 280,000 tested, 0.2% active; murine LDR cells, GFP reporter derepression, 30 h; also: nearly all actives have a fitted effect of over 60% in size
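Murine LDR cells carrying a silenced, genomically integrated CMV-driven GFP reporter were exposed to compound for 30 hours at 37 C. After PBS washes, GFP-positive cells (20–120 um objects) were counted by laser-scanning microplate cytometry.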
Of the large screens only hits and unclear results are named; the others gave an inactive call. Unless noted, calls follow the shape of the dose curve; as a rule, active = well fitted curve in the direction sought with a large enough effect; inconclusive = small, poorly fitted or top-dose-only effect, or another doubt; inactive = no such curve, though single readings can be large; an effect the other way counts as inactive or inconclusive.

CCc1ccc(NC(=O)CSC2=Nc3ccccc3C3=NC(CCC(=O)NCCc4ccccc4)C(=O)N23)cc1 (stereo unspecified)	none (no result: Gal4-VP16 FLuc, RORgamma inh, Sfp inh)
CCOc1ccccc1N(CC(=O)NCCSc1ccccc1)S(=O)(=O)c1ccccc1	none (no result: Gal4-VP16 FLuc, RORgamma inh, Sfp inh)
N=C1C(c2nc3ccccc3[nH]2)=C(O)CN1C1CCCCC1	none
COc1ccccc1CNC(=O)Cn1c(-c2cccs2)cc2cc(F)ccc21	ClpP mod 32µM (no result: Gal4-VP16 FLuc, RORgamma inh, Sfp inh)
CCOC(=O)Nc1ccc2c(c1)N(C(=O)CCN(CC)CC)c1ccccc1CC2	none (no result: Epigenetic derep)
Cc1oc(-c2ccccc2NC(=O)c2ccccc2)nc1CNC(=O)c1c(-c2ccccc2)noc1C	none (no result: Gal4-VP16 FLuc, RORgamma inh, Sfp inh, ClpP mod, Epigenetic derep)
Cc1ccc(-c2cc(NC(=O)COc3ccc(Cl)cc3C)on2)cc1	none (no result: Gal4-VP16 FLuc, RORgamma inh, Sfp inh)
COc1ccc(C)cc1-n1c(-c2ccncc2)n[nH]c1=S	none
Cn1c(=O)c(C(=O)NNC(=O)c2ccccc2Br)c(O)c2ccccc21	Gal4-VP16 FLuc inconclusive, RORgamma inh 20µM (no result: ClpP mod, Epigenetic derep)
N#Cc1c(NC(=O)C2CC(c3ccccc3Cl)=NO2)sc2c1CCC2 (stereo unspecified)	none
Cc1ccc(CC2S/C(=N/c3ccccn3)NC2=O)cc1 (stereo unspecified)	Gal4-VP16 FLuc 3.55µM, RORgamma inh 2.82µM
Cn1nnnc1SCC(=O)c1cccs1	Gal4-VP16 FLuc inconclusive, RORgamma inh inconclusive, Sfp inh 45µM
COc1ccc(/C=C2\SC(=S)N(CCCC(=O)N3CCN(C)CC3)C2=O)cc1	Gal4-VP16 FLuc inconclusive, RORgamma inh 7.1µM (no result: ClpP mod, Epigenetic derep)
COc1ccc(NC(=O)c2nc[nH]c2C(=O)N[C@@H](C)c2ccccc2)cc1	Gal4-VP16 FLuc 8.9µM, RORgamma inh 6.3µM
Cc1onc(C(=O)Nc2sc3c(c2C#N)CCCC3)c1[N+](=O)[O-]	Sfp inh 50µM
CC(C)(C)c1ccc(CSc2nnc(-c3ccccn3)n2Cc2ccco2)cc1	Gal4-VP16 FLuc 7.08µM, RORgamma inh inconclusive, Sfp inh 31.6µM
CCn1ccnc1CNCc1cn(-c2cc(C)ccc2C)nc1-c1ccccc1	RORgamma inh 14µM
Cc1ccc(CNC(=O)C2CCN(S(=O)(=O)Cc3ccccc3)CC2)cc1	none (no result: Gal4-VP16 FLuc, RORgamma inh, Sfp inh)
C/C=C\C[C@@H](C)[C@@H](O)[C@H]1C(=O)N[C@@H](CC)C(=O)N(C)CC(=O)N(C)[C@@H](CC(C)C)C(=O)N[C@@H](C(C)C)C(=O)N(C)[C@@H](CC(C)C)C(=O)N[C@@H](C)C(=O)N[C@H](C)C(=O)N(C)[C@@H](CC(C)C)C(=O)N(C)[C@@H](CC(C)C)C(=O)N(C)[C@@H](C(C)C)C(=O)N1C	none (no result: PINK1 modulator, ClpP mod)
COc1ccc2cc(C(c3nnnn3Cc3ccc(F)cc3)N3CCCCCC3)c(=O)[nH]c2c1 (stereo unspecified)	Sfp inh 18µM
COc1ccc(-c2ccc(-c3noc(-c4ccco4)n3)c(OC)n2)cc1	ClpP mod 28µM, Epigenetic derep inconclusive
CN(C)c1ccc(/C=N\NC(=S)SCN2C(=O)C3CCC(C)(C2=O)C3(C)C)cc1 (stereo unspecified)	Gal4-VP16 FLuc inconclusive, RORgamma inh 0.32µM
COc1ccc(C2c3cccn3CCN2S(=O)(=O)c2ccccc2[N+](=O)[O-])cc1OC (stereo unspecified)	none (no result: Gal4-VP16 FLuc, RORgamma inh, Sfp inh)
CCOC(=O)N1CCc2c(sc(NC(C)=O)c2C(N)=O)C1	none (no result: Gal4-VP16 FLuc, RORgamma inh, Sfp inh, Epigenetic derep)
Cc1ccc(C)c(Cn2cc(CCC(=O)NC3CCCCC3)c3ccccc32)c1	none (no result: Gal4-VP16 FLuc, RORgamma inh, Sfp inh)
COc1ccc(C(=O)CSc2nnc(-c3ccco3)n2CC2CCCO2)cc1 (stereo unspecified)	Sfp inh 45µM
CCC(C)c1ccc(NC(=S)N2CCN(c3ccccn3)CC2)cc1 (stereo unspecified)	Gal4-VP16 FLuc 13µM, RORgamma inh inconclusive (no result: Epigenetic derep)
Oc1ccc(/C=C/c2nc(-c3ccccc3O)n(-c3ccccc3)n2)c(O)c1	ClpP mod inconclusive (no result: Gal4-VP16 FLuc, RORgamma inh, Sfp inh)
O=[N+]([O-])c1ccccc1CN1CCN(S(=O)(=O)Cc2ccccc2)CC1	Sfp inh inconclusive (no result: Epigenetic derep)
C[C@H](NC(=O)c1nc[nH]c1C(=O)N[C@@H](Cc1ccccc1)C(=O)OCc1ccccc1)c1ccccc1	Gal4-VP16 FLuc 7.9µM, RORgamma inh 4.5µM
COc1cc(OC)cc(C(=O)NNC(=O)c2ccccn2)c1	Gal4-VP16 FLuc 5.6µM, RORgamma inh 4.5µM (no result: ClpP mod)
COc1ccc(C(=O)N(Cc2ccco2)Cc2cccs2)c(OC)c1	none (no result: Gal4-VP16 FLuc, RORgamma inh, Sfp inh, Epigenetic derep)
Cc1cc(NC(=O)c2cc(-c3ccco3)on2)n(-c2ccccc2)n1	RORgamma inh 7.9µM, PINK1 modulator inconclusive
CCOC(=O)C(C)Sc1ccc2nnc(-c3ccc(OCC)cc3)n2n1 (stereo unspecified)	none (no result: Gal4-VP16 FLuc, RORgamma inh, Sfp inh, Epigenetic derep)

Screening data as filed in PubChem BioAssay.
